Active and inactive are the calls of the source. The rule behind the calls is not given here.

The nature of the test: liver-stage malaria parasite load reduction – cell-based, known kinase inhibitor set, luminescence, hepatoma host viability (AID 624392).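 Note: infected cells incubated roughly two days before readout.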 Conditions: Plasmodium liver stage in hepatoma cells, luciferase luminescence, concentration not given here; liver cell % of control: measured here: host liver cell viability; parasite % of control: stronger effect = lower value.
On to `NC(=O)Cc1ccccc1Oc1nccc(-c2c(-c3ccc(F)cc3)ncn2C2CCNCC2)n1`, for which the parasite % of control was 160% (inactive) and the liver cell % of control amounted to 110%.
For the compound `NC(=O)c1cccc(Nc2nccc(Nc3cccc4[nH]ncc34)n2)c1`, the parasite % of control was 429% (inactive) and the liver cell % of control was determined as 75%.
For `CCS(=O)(=O)c1ccc(OC)c(Nc2ncc(-c3cccc(C(C)=O)c3)o2)c1`, in that order: 48.2% (inactive) and 169%.
For `CS(=O)(=O)CCNCc1ccoc1-c1ccc2ncnc(Nc3ccc(OCc4ccccc4)cc3)c2c1`, in that order: 112% (inactive) and 97.4%.
As to `COc1cccc(-n2ncc3c(N/N=C/c4ccc(S(C)(=O)=O)cc4)ncnc32)c1`, the parasite % of control is 26.1% (inactive) and the liver cell % of control was determined as 107%.
For `COc1cccc(Nc2nccc(-c3cnn4ncccc34)n2)c1`, in that order: 13.4% (inactive) and 85.6%.
In the case of `COC(=O)Nc1nc2ccc(Sc3ccc(NC(=O)Nc4cc(C(F)(F)F)ccc4F)cc3)cc2[nH]1`, the liver cell % of control is 136% and the parasite % of control was 195% (inactive).
For `NC(=O)c1sc(-n2cnc3ccccc32)cc1OCc1ccccc1Br`, in that order: 77.6% and 256% (inactive).
For `Nc1nonc1-c1nc2cnccc2n1C1CC1`, in that order: 86.3% and 247% (inactive).
For `NC(=O)c1cc(-c2ccc(F)cc2)cc(-c2ccncc2)c1N`, in that order: 110% and 93.1% (inactive).
Consider `O=C(Nc1ccc(Oc2ccc3nc(NC(=O)c4ccco4)[nH]c3c2)cc1)Nc1cc(C(F)(F)F)ccc1F`, for which the liver cell % of control stood at 140% and the parasite % of control is 37.4% (inactive).
Regarding `Cc1cccc(Nc2ncc(-c3ccccc3)o2)c1`, the liver cell % of control was 79.5% and the parasite % of control was 180% (inactive).
On to `CS(=O)(=O)CCNCc1coc(-c2ccc3ncnc(Nc4ccc(OCc5ccccc5)cc4)c3c2)c1`, for which the parasite % of control was 176% (inactive) and the liver cell % of control is 87.7%.
Regarding `COc1cc2ncn(-c3cc(OCc4ccccc4Cl)c(C(N)=O)s3)c2cc1OC`, the liver cell % of control turned out to be 147% and the parasite % of control is 37.4% (inactive).
For `COc1cc2ncn(-c3cc(OCCc4ccccc4)c(C(N)=O)s3)c2cc1OC`, in that order: 140% and 71.4% (inactive).

The record behind these values is PubChem BioAssay.
